The whole screen tested about 39,000 compounds, of which about 3,300 (8.5%) were called active. This is one part of a sample in which actives are shown more often than they occur.
Tested on: HepG2
Assay: cytotoxicity call (relative viability < 0.9)
Conditions: 10 µM

| Structure (SMILES) | cytotoxicity call |
| --- | --- |
| C[C@H](CO)N1C[C@H](C)[C@H](CN(C)C(=O)Nc2cccc3ccccc23)OCCCC[C@H](C)Oc2ccc(NS(=O)(=O)c3cn(C)cn3)cc2C1=O | inactive |
| C[C@@H]1CN([C@@H](C)CO)C(=O)c2cc(NC(=O)Nc3ccc(C(F)(F)F)cc3)ccc2O[C@@H](C)CCCCO[C@@H]1CN(C)C | inactive |
| Fc1ccc(-c2nc3ccc4ccccc4c3c3c2CCC3)cc1 | inactive |
| Cn1nccc1NC(=O)/C=C/C(=O)O | inactive |
| C[C@@H]1CCCCO[C@H](CN(C)Cc2ccc(Cl)c(Cl)c2)[C@@H](C)CN([C@H](C)CO)C(=O)c2cc(NC(=O)Cc3ccccc3)ccc2O1 | active |
| COc1ccc(NC(=O)N(C)C[C@@H]2Oc3ccc(NC(=O)CCCN(C)C)cc3C(=O)N([C@H](C)CO)C[C@@H]2C)cc1 | inactive |
| CCNC(=O)c1csc(N)n1 | inactive |
| COc1ccc([Si](C)(C)[C@H]2[C@H](CCO)O[C@@]3(C(=O)N(Cc4ccc(N5CCCCC5=O)cc4)c4ccccc43)[C@@H]2C)cc1 | inactive |
| COc1ccc(NC(=O)N(C)C[C@H]2OCCCC[C@H](C)Oc3ccc(NC(=O)CCC(F)(F)F)cc3C(=O)N([C@@H](C)CO)C[C@@H]2C)cc1 | inactive |
| C[C@@H]1CN([C@H](C)CO)C(=O)c2cc(NC(=O)Nc3ccc4c(c3)OCO4)ccc2O[C@@H](C)CCCCO[C@@H]1CN(C)CC1CCCCC1 | inactive |
| C[C@H](CO)N1C[C@H](C)[C@@H](CN(C)S(=O)(=O)c2cccs2)OCCCC[C@H](C)Oc2ccc(NS(=O)(=O)c3cn(C)cn3)cc2C1=O | inactive |
| Cc1[nH]c(=O)[nH]c(=O)c1CCC(=O)O | inactive |
| C[C@H](CO)N1C[C@H](C)[C@@H](CN(C)C(=O)NC2CCCCC2)OCc2ccccc2-c2c(n(C)c3ccccc23)C1=O | inactive |
| CO[C@H]1CN(C)C(=O)c2cc(NS(=O)(=O)CC(F)(F)F)ccc2OC[C@@H](C)N(Cc2cccnc2)C[C@@H]1C | inactive |
| C[C@@H]1CN([C@H](C)CO)C(=O)c2cc(NC(=O)c3ccncc3)ccc2O[C@@H](C)CCCCO[C@H]1CN(C)S(=O)(=O)c1ccc(Cl)cc1 | active |
| COc1ccc(NC(=O)Nc2ccc3c(c2)C(=O)N([C@H](C)CO)C[C@@H](C)[C@H](CN(C)CC2CCCCC2)OCCCC[C@@H](C)O3)cc1 | active |
| O=C(C[C@H]1CC[C@H]2[C@@H](COC[C@@H](O)CN2S(=O)(=O)c2ccccc2)O1)NCCN1CCCC1 | inactive |
| C[C@@H]1CCCCO[C@H](CN(C)C(=O)C2CCCCC2)[C@@H](C)CN([C@@H](C)CO)C(=O)c2cc(NC(=O)NC3CCCCC3)ccc2O1 | inactive |
| C[C@@H]1CCCCO[C@@H](CN(C)C(=O)Nc2ccc3c(c2)OCO3)[C@H](C)CN([C@H](C)CO)C(=O)c2cc(NC(=O)c3ccncc3)ccc2O1 | inactive |

| Structure (SMILES) | cytotoxicity call |
| --- | --- |
| CCCNC(=O)N1C[C@@H](O)COC[C@H]2O[C@H](CC(=O)N3CCOCC3)CC[C@@H]21 | inactive |
| O=[N+]([O-])c1ccc(O)c2ncccc12 | active |
| C[C@H]1CN([C@@H](C)CO)C(=O)c2c(c3ccccc3n2C)-c2ccccc2CO[C@@H]1CN(C)Cc1ccc2c(c1)OCCN2C | active |
| C[C@@H]1CCCCO[C@@H](CN(C)CC2CCCCC2)[C@@H](C)CN([C@H](C)CO)C(=O)c2cc(NC(=O)Cc3ccccc3)ccc2O1 | inactive |
| C[C@@H]1CN([C@H](C)CO)C(=O)Cc2cc(NC(=O)Cc3cn(C)c4ccccc34)ccc2O[C@@H]1CN(C)C(=O)Nc1cccc2ccccc12 | inactive |
| O=C(NCC(F)(F)F)[C@H]1[C@H](CO)[C@H]2Cn3c(cccc3=O)[C@H]2N1C(=O)C1CCC1 | inactive |
| CCS(=O)(=O)N1C[C@]2(CN(C2)S(=O)(=O)c2cn(cn2)C)c2c(n(c3cc(ccc23)OC)C)[C@H]1CO | inactive |
| Cc1noc(C)c1NC(=O)N(C)C[C@@H]1Oc2ccc(NC(=O)CCN3CCOCC3)cc2C(=O)N([C@H](C)CO)C[C@H]1C | inactive |
| C=CC1CN2CCC1CC2C(O)c1ccnc2ccc(OC)cc12.O=C(O)C(O)C(O)C(O)C(O)CO (configuration not stated) | inactive |
| C[C@@H]1CN([C@@H](C)CO)C(=O)c2cc(NC(=O)Nc3ccc(F)cc3)ccc2O[C@@H](C)CCCCO[C@H]1CN(C)C(=O)CCCN(C)C | inactive |
| c1ccc(CN(CC2=NCCN2)c2ccccc2)cc1 | inactive |
| C[C@H]1CN([C@@H](C)CO)C(=O)c2cc(NS(=O)(=O)c3ccc(F)cc3)ccc2O[C@H]1CN(C)C(=O)Nc1cccc2ccccc12 | inactive |
| C[C@@H]1CN([C@@H](C)CO)S(=O)(=O)c2ccc(C#Cc3ccccc3F)cc2O[C@H]1CN(C)CC1CC1 | inactive |
| C[C@@H]1CN([C@H](C)CO)C(=O)c2cc(NS(=O)(=O)c3ccc(Cl)cc3)ccc2O[C@@H](C)CCCCO[C@H]1CN(C)C(=O)C1CCCCC1 | active |
| COC(=O)C1(C)CCCC2(C)c3ccc(O)c(C(C)C)c3CCC12 (configuration not stated) | active |
| COc1ccc(S(=O)(=O)N(C)C[C@H]2OCCCC[C@H](C)Oc3ccc(NC(=O)Nc4ccc(C(F)(F)F)cc4)cc3C(=O)N([C@@H](C)CO)C[C@H]2C)cc1 | inactive |
| COc1ccc(CN(C)C[C@@H]2Oc3ccc(NC(=O)Nc4ccc(C(F)(F)F)cc4)cc3CC(=O)N([C@@H](C)CO)C[C@@H]2C)cc1 | inactive |
| CC(C)NC(=O)Nc1ccc2c(c1)CC(=O)N([C@@H](C)CO)C[C@H](C)[C@@H](CN(C)S(=O)(=O)c1ccc(F)cc1)O2 | inactive |
